# According to the supplement of paper PMC12494721:
# Counter-ions that a name gives are not always drawn.
# Tested on: Klebsiella aerogenes DSM 30053
# Assay: growth (OD595) fold change vs plate DMSO controls (fold change (ratio)); higher = more growth
# Conditions: incubation time: 27 h, anaerobic, 37 °C
# In short: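 After 27 h at 37 °C under anaerobic conditions, 96-well cultures in mGAM were shaken and read at 595 nm. The readings were blank-subtracted, corrected for compound background using 20 µM compound solutions in water, and converted to OD with a calibration factor of 5. Growth is defined as the fold change over the median of DMSO controls on each plate. Fold changes above 1.5 were set to NA, and each value is the mean of 2 biological replicates.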
row,Structure (SMILES),growth
1,CN1CCC(=C2c3ccccc3CCc3cccnc32)CC1 [Azatadine maleate] (20 µM),0.994
2,CC(=O)OC[C@H]1O[C@@H]([S-])[C@H](OC(C)=O)[C@@H](OC(C)=O)[C@@H]1OC(C)=O.CCP(CC)CC.[Au+] [Auranofin] (20 µM),0.951
3,C=CCOC(Cn1ccnc1)c1ccc(Cl)cc1Cl (centres undefined) (20 µM),1.02
4,CC[C@H](C)C(=O)O[C@H]1CCC=C2C=C[C@H](C)[C@H](CC[C@@H]3C[C@@H](O)CC(=O)O3)[C@H]21 [Mevastatin] (20 µM),1.01
5,NS(=O)(=O)c1cc2c(cc1Cl)NC(Cc1ccccc1)NS2(=O)=O (centres undefined) [Benzylhydrochlorothiazide] (20 µM),0.986
6,O=c1[nH]c(=O)n(C2CCCO2)cc1F (centres undefined) [Tegafur] (20 µM),1.01
7,Cc1nn(C)c(Oc2ccccc2)c1/C=N/OCc1ccc(C(=O)OC(C)(C)C)cc1 (20 µM),1.02
8,CS(=O)(=O)OCCCCOS(C)(=O)=O [Busulfan] (20 µM),0.991
9,CCSc1ccc2c(c1)N(CCCN1CCN(C)CC1)c1ccccc1S2 [Thiethylperazine maleate] (20 µM),1.17
10,Cc1ncc([N+](=O)[O-])n1C [Dimetridazole] (20 µM),0.995
11,CC[C@@H]1C(=O)OC[C@@H]1Cc1cncn1C [Pilocarpine nitrate] (20 µM),0.987
12,Clc1ccc(C(Cn2ccnc2)OCc2ccsc2Cl)c(Cl)c1 (centres undefined) [Tioconazole] (20 µM),0.838
13,c1coc(CNc2ncnc3[nH]cnc23)c1 [Kinetin] (20 µM),0.962
14,CC1(C)O[C@@H]2C[C@H]3[C@@H]4CCC5=CC(=O)CC[C@]5(C)[C@@]4(F)[C@@H](O)C[C@]3(C)[C@]2(C(=O)CCl)O1 [Halcinonide] (20 µM),1.05
15,CC(=O)N[C@@H](CC(C)C)C(=O)O [N-Acetyl-L-leucine] (20 µM),0.991
16,COc1cccc(CCc2ccccc2OCC(CN(C)C)OC(=O)CCC(=O)O)c1 (centres undefined) [Sarpogrelate hydrochloride] (20 µM),1.02
17,CN1CCC(=C2c3ccccc3CCc3sccc32)CC1 [Pizotifen malate] (20 µM),0.982

row,Structure (SMILES),growth
1,Oc1ccc2ccccc2c1N=Nc1ccccc1 [Sudan I (1-phenylazo-2-hydroxynaphthalene)] (20 µM),1.08
2,CC(C)(C)c1ccc(C(=O)CCCN2CCC(OC(c3ccccc3)c3ccccc3)CC2)cc1 [Ebastine] (20 µM),1.01
3,O=c1oc2cc(O)ccc2s1 [Tioxolone] (20 µM),0.979
4,CCCOc1ccc(C(=O)OCCN(CC)CC)cc1N [Proparacaine hydrochloride] (20 µM),1.14
5,CC(C)NC[C@H](O)COc1cccc2ccccc12 [(S)-(-)-Propranolol hydrochloride] (20 µM),1.07
6,COc1cc(C(=O)NCc2ccc(OCCN(C)C)cc2)cc(OC)c1OC [Trimethobenzamide hydrochloride] (20 µM),0.972
7,N[C@@H](Cc1cc(I)c(Oc2cc(I)c(O)c(I)c2)c(I)c1)C(=O)O [(L) Thyroxine] (20 µM),1.01
8,O=C(NCC(O)CO)c1c(I)c(C(=O)NCC(O)CO)c(I)c(N(CCO)C(=O)CO)c1I (centres undefined) [Ioversol] (20 µM),1.01
9,CCCCC[C@H](O)/C=C/[C@H]1[C@H](O)CC(=O)[C@@H]1CCCCCCC(=O)O [Alprostadil] (20 µM),1.01
10,CC(C)(CO)[C@@H](O)C(=O)NCCCC(=O)O [Hopantenate calcium] (20 µM),0.983
11,Cc1nnc(NS(=O)(=O)c2ccc(N)cc2)s1 [Sulfamethizole] (20 µM),1.06
12,OC[C@H](O)C(O)[C@@H](O)CO [L-Arabinitol] (50 µM),0.979
13,CN/C(=N\CCSCc1nc[nH]c1C)NC#N [Cimetidine] (20 µM),1.07
14,CCN(CC)C(=O)/C(C#N)=C/c1cc(O)c(O)c([N+](=O)[O-])c1 [Entacapone] (20 µM),1.06
15,OC(CNCC(O)C1CCc2cc(F)ccc2O1)C1CCc2cc(F)ccc2O1 (centres undefined) [Nebivolol hydrochloride] (20 µM),0.992
16,CCN(CC)CC(=O)Nc1c(C)cccc1C [Lidocaine hydrochloride] (20 µM),0.979
17,C[C@H](NCc1ccc(OCc2cccc(F)c2)cc1)C(N)=O [Safinamide] (20 µM),1
